TDP1 cell CPT: growth inhibition of DT40 Tdp1-/-;hTDP1 cells with camptothecin (screen for TDP1 inhibitors). chicken DT40 Tdp1-/-;hTDP1 cells + 20 nM CPT, ATP luminescence, 48 h. Potency, µM (titrated, usually from 46.2 µM), for inactives: top-dose activity change, negative = growth inhibition, usual class: inhibitors. hit rate 12% among 420,000; note: potency is the fitted concentration of half-maximal effect; nearly all actives have a fitted effect of over 55% in size
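Chicken DT40 Tdp1-/- cells complemented with human TDP1, 400 cells/well, exposed to compounds plus 20 nM camptothecin for at least 48 h at 37 C; viability read as ATP content by CellTiter-Glo luminescence.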
HT1080-NT tox: kills 2HG-producing HT-1080-NT fibrosarcoma cells; HT-1080-NT fibrosarcoma viability, CellTiter-Glo ATP luminescence, 48 h; Potency, µM (titrated, usually from 46.1 µM), without a hit: top-dose activity, negative = less viability, most hits filed as cytotoxic; hit rate 1.6% among 360,000;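 note: NT is the 2HG producing partner of a matched IDH1 knockdown line; potency is the fitted concentration of half-maximal effect; 0% = DMSO-treated cells and -100% = media-only wells without cells; nearly all actives have a fitted effect of over 55% in size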
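Luminescent CellTiter-Glo readout after 48 hours of compound exposure at 37 degrees C defined viability of HT-1080-NT cells. Activity was normalized to DMSO wells and cell-free media wells; concentration-response curves were fitted and assigned curve classes.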
ELG1 repair inh: blocks ELG1-dependent DNA repair in HEK293T cells. HEK293T ELG1-luciferase reporter, luminescence, 16 h; DNA damage induced by 5-fluorouridine. Potency, µM (series often up to 46.1 µM), for the others: at the highest dose activity change, negative = inhibition, hits mostly inhibitors. hit rate 2.3% among 330,000. AID 504467; note: potency is the fitted concentration of half-maximal effect; nearly all actives have a fitted effect of over 55% in size
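Step one: seed 2,000 cells per well. Step two: pin-transfer compound or DMSO alongside 5-fluorouridine. Step three: incubate 16 hr, 37 °C, 5% CO2. Step four: add ONE-Glo, wait 30 min, read luminescence.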
TDP1 cell noCPT: qHTS for Inhibitors of human tyrosyl-DNA phosphodiesterase 1 (TDP1): qHTS in cells in absence of CPT; DT40 Tdp1-/- hTDP1 cells, no CPT, ATP luminescence, 48 h; Potency, µM (titrated, usually from 46.2 µM), without a hit: at the highest dose activity change, negative = growth inhibition, actives largely listed as inhibitors; hit rate 15% among 420,000; AID 686978, 2013; note: potency is the fitted concentration of half-maximal effect; nearly all actives have a fitted effect of over 55% in size
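DT40 Tdp1-/-;hTDP1 cells, no CPT (DMSO vehicle only), 400 cells/well; compounds pin-transferred; ≥48 hr, 37 °C; CellTiter-Glo 30 min RT dark, luminescence read.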
IL-1B inflam inh: inhibitors of inflammasome signaling (IL-1 beta secretion) | activity change, % at 57.5 µM | THP-1 LPS/ATP IL-1B secretion, AlphaLISA, 16 h; hits give low values | hit rate 4.7% among 360,000; in the data active = activity change below about -50%; inconclusive = mostly about -30% to -49%
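Secreted IL-1B measured by AlphaLISA bead assay after 16 h compound exposure of THP-1 cells; compounds (final up to 57.5 uM) added 1 h before LPS (250 ng/mL) and ATP (1.25 mM) stimulation; lower signal means less secretion.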
HT1080 IDH1KD tx: HT-1080 IDH1 knockdown cell toxicity (counter line). HT-1080 IDH1 knockdown viability, ATP luminescence, 48 h. Potency, µM (top dose mostly 46.1 µM), inactives show top-dose activity, negative = toxicity, usual class: cytotoxic. hit rate 2% among 360,000;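 note: potency is the fitted concentration of half-maximal effect; 0% = DMSO wells and -100% = cell-free medium wells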
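Luminescent ATP read-out (CellTiter-Glo, 10 min at room temperature) after 48 h compound exposure at 37 °C gave viability of IDH1-knockdown HT-1080 cells. Activity was normalised to DMSO and cell-free wells, then fitted as concentration-response curves.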
Active calls of the source: *; u = inconclusive; x = not tested or not shown; [ ] = another dose, or the depositor's remark. The list is not random: actives were taken first. Their share in the collection is about 19%. Unless noted, calls come from the whole dose curve; as a rule, active = well fitted curve in the direction sought with a large enough effect; inconclusive = small, poorly fitted or top-dose-only effect, or another doubt; inactive = no such curve, though single readings can be large; an effect the other way counts as inactive or inconclusive. Unless noted, % is set by controls: 0 for no effect and ±100 for the full control effect.

SMILES	TDP1 cell CPT	HT1080-NT tox	ELG1 repair inh	TDP1 cell noCPT	IL-1B inflam inh	HT1080 IDH1KD tx
Cc1ccc(C(C#N)c2ccc(C(=O)c3ccc(F)cc3)cc2)cc1 (centres undefined)	23.1µM*	-21.6%	-5.0%	8.2µM*	u	u
CCCCCCN1CCN(C2CN(Cc3ccc(F)cc3)S(=O)(=O)C2)CC1 (centres undefined)	u	-0.2%	x	u	-6.0	-1.2%
Cc1ccc(N(Cc2ccccc2)C(=O)c2ccc(S(=O)(=O)N3CCOCC3)cc2)cc1	u	3.4%	3.1%	18.4µM*	-59.6*	1.7%
OC(C1=C/C(=C\c2ccncc2)c2ccccc21)c1ccncc1 (centres undefined)	11.2µM*	x	x	11.2µM*	x	x
Cc1ccc(C)c(Nc2nc(-c3cccnc3)cs2)c1	u	-1.8%	24.0%	u	-80.6*	-8.7%
CC(C)CN1CCN(Cc2nc3ccccc3s2)CC1CCO (centres undefined)	-0.8%	1.7%	-4.4%	-8.1%	-1.7	4.8%
CCOC(=O)N1CCN(Cc2nc3cc(NC(=O)c4ccc(OC)cc4)ccc3n2C(C)C)CC1	4.11µM*	x	x	u	x	x
CCOCCCNC(=O)c1ccc(/C=C2\Oc3ccccc3N(C)C2=O)cc1	u	15.4%	-19.1%	-20.7%	-12.6	19.1%
CN(C)S(=O)(=O)Nc1ccccc1F	7.9%	12.2%	-0.5%	22.8%	-3.1	11.6%
COc1ccc(CN2CCc3c([nH]c4ccccc34)C2)c(OC)c1C	u	u	-13.9%	u	-89.0*	14.6µM*
Clc1ccc2c(c1)C1OCCC1C(c1ccco1)N2 (centres undefined)	u	-29.6%	u	u	-74.0*	-29.2%
COc1ccc(NC(=O)CN2CCN(Cc3ccccc3)S2(=O)=O)c(OC)c1	-0.8%	x	x	-24.3%	x	x
Cc1cc(N2CCOCC2)nc(NCc2ccccc2)n1	20.6µM*	11.7%	u	13µM*	-14.7	0.0%
O=c1c(Cc2c(F)cccc2Cl)c(O)ccn1CC1CCCO1 (centres undefined)	8.9%	17.5%	8.2%	-1.6%	13.4	11.5%
CC(C)(C)C(=O)Nc1c2c(nn1-c1ccccc1)CSC2	u	-4.6%	u	23.1µM*	9.0	1.4%
COc1ccc(-n2nc3c(c2NC(=O)COc2ccccc2OC)CS(=O)(=O)C3)cc1	-14.2%	-3.4%	x	-6.1%	-7.2	12.6%
O=C(NCCC1=CCCCC1)C1CCN(S(=O)(=O)N2CCOCC2)CC1	-26.7%	-17.5%	-5.1%	-27.1%	6.9	-3.6%
O=C(NCc1nc2ccccc2[nH]1)C1=C[C@@H](C2CCCCC2)C[C@@H](OCc2ccc(CO)cc2)O1	u	-2.3%	u	u	13.9	0.5%
CCC(C)c1ccc2oc(-c3ccc(NC(=O)Cn4cnc5c(=O)n(C)c(=O)n(C)c54)cc3)nc2c1 (centres undefined)	20.6µM*	10.3%	u	14.6µM*	29.9	-0.1%
COc1ccc(-c2noc(C3CCCN(C(=O)c4ccc(F)cc4)C3)n2)cc1 (centres undefined)	u	-13.2%	-7.2%	u	u	u
O=C(CC1SC(=O)N(c2ccccc2)C1=O)Nc1ccc(Cl)cc1 (centres undefined)	7.31µM*	13.6%	7.1%	20.6µM*	-0.4	10.8%
OC(c1ccccc1)c1nc(-c2ccccc2)cs1 (centres undefined)	2.1%	2.9%	x	-20.0%	47.2	-5.3%
CCN(CC)CCN1C(=O)C2C(C(=O)Nc3cc(C)cc(C)c3)C3C=CC2(O3)C1C(=O)NC1CCCCC1 (centres undefined)	6.1%	-0.5%	u	0.2%	-28.1	-2.7%
